A selection: hits, their analogues and other compounds. The true share with any hit is near 1.6%.
KCNQ2 block: blocks the rat KCNQ2 potassium channel; O88943; CHO-K1 KCNQ2, FluxOR thallium flux, 20 min; stronger effect = lower value; B-score at 10 µM; 310,000 compounds, 1.1% hits;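 active = fluorescence ratio B-score at most minus 3 library SDs, with starting brightness B-score within 2 library SDs, cut at about -5.5 in these data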
Target sequence (O88943 whole entry, looked up): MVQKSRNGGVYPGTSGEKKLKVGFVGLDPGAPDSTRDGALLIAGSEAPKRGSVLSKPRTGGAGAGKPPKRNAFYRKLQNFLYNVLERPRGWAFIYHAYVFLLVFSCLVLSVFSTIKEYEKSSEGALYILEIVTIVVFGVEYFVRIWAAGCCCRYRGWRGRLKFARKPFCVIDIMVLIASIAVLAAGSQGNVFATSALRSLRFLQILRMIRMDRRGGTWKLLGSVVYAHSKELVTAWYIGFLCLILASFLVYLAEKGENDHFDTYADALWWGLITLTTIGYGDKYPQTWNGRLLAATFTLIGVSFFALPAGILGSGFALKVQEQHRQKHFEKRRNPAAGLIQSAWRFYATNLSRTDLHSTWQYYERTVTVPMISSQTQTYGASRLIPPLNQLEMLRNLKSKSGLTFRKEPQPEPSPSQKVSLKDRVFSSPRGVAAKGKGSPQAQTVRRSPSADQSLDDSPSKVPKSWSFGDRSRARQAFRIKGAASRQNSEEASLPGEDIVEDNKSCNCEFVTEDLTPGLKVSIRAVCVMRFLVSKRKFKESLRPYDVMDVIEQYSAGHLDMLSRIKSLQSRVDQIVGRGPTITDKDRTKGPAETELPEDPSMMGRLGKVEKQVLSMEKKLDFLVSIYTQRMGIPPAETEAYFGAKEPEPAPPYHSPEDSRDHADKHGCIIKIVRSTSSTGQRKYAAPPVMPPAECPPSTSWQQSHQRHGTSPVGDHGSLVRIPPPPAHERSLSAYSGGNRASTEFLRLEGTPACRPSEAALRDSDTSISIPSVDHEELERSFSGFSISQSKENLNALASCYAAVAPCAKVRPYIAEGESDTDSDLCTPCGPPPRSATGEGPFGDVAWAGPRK
KCNQ2 pot: potentiators of rat KCNQ2 potassium channel. O88943. CHO-K1 KCNQ2, FluxOR thallium flux fluorescence; stronger effect = higher value. B-score at 10 µM. 310,000 compounds, 0.54% hits. AID 2239;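 active = fluorescence ratio B-score at least 3 SD of library B-scores, with initial fluorescence B-score within 3 of them, cut at about 5.3 in these data; same plate scores as AID 2156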;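 also: B-score of peak minus minimum over baseline fluorescence ratio after K+ and Tl+ stimulus; positive B-score means potentiation of KCNQ2 with more thallium influx and brighter signal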
Kir21 confirm: confirmation of mouse Kir2.1 potassium channel inhibitors; AID 2032; Tl flux remaining, % of negative control (stronger effect = lower value), % at 10 µM; Kir2.1-expressing cells, FluxOR thallium flux fluorescence; stronger effect = lower value; shares compounds with KCNQ2 pot; 2,300 compounds, 41% hits;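 active = Primary-screen hit whose thallium flux fell at least 3 control SD below untreated wells in both duplicates, with normal baseline fluorescence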
HEK293 ctr: alters thallium flux in parental HEK293 cells, Kir2.1 counter-screen. shares compounds with KCNQ2 pot. FluxOR thallium flux fluorescence; 0% = unstimulated blank wells. FluxOR signal as % of negative control (100 = no effect), % at 10 µM. 2,300 compounds, 19% hits;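 active = dye signal at least 3 control SD above or below untreated wells in both duplicates, raw fluorescence within 3, either direction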;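 also: percent is based on the flux ratio of peak minus minimum fluorescence over baseline F0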
CHO-K1 Tl ctr: counter-screen for KCNQ2 potentiators: effect in parental CHO-K1 cells | 1,200 compounds, 43% hits | FluxOR thallium flux fluorescence; zero = vehicle mean+3SD, 100% = vehicle-minus-blank window | AID 2282 | shares compounds with KCNQ2 pot | activity increase over 3SD of controls, % at 10 µM;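 active = signal rise of at least 3 SD above the untreated control mean, in both duplicate wells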;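 also: counter screen of KCNQ2 potentiator hits so any rise reflects channel-independent effects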
KCNQ1 pot spec: tests whether KCNQ2 potentiators also act on human KCNQ1; shares compounds with KCNQ2 pot; CHO KCNQ1 stable, FluxOR thallium flux fluorescence; beyond 3SD, as % of vehicle-control signal; activation over 3SD threshold, % at 10 µM; 1,200 compounds, 28% hits; AID 2283;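 active = fluorescence ratio rise of at least 3 SD of vehicle wells above their mean, in both replicate wells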
KCNQ2 pot confirm: confirmation of rat KCNQ2 potassium channel potentiators. CHO-KCNQ2 cells, FluxOR thallium flux fluorescence. potentiation, less the hit threshold, % at 10 µM. 1,200 compounds, 68% hits. AID 2287. shares compounds with KCNQ2 pot;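 active = fluorescence ratio rising 3 SD or more over the vehicle control mean in both replicates, plus primary screen hit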;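 also: peak minus minimum thallium fluorescence divided by baseline after K/Tl stimulus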
Kir21 spec: selectivity of KCNQ2 potentiators: effect on mouse Kir2.1; shares compounds with KCNQ2 pot; HEK293 Kir2.1, FluxOR thallium flux fluorescence; activity over 3SD threshold, % at 10 µM; 1,200 compounds, 2% hits; AID 2345;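 active = fluorescence ratio rise of at least 3 SD above the vehicle-control mean, seen in both replicates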
Numbers stand for hits; - = inactive; . = no result shown.

SMILES	KCNQ2 block	KCNQ2 pot	Kir21 confirm	HEK293 ctr	others
CCOC(=O)c1c(C)n(CCNC(C)=O)c2ccc(OC)cc12	-	.	.	.
O=C(OCc1ccc([N+](=O)[O-])cc1Cl)c1cnccn1	-	.	.	.
CC(=O)c1c(C)[nH]c(C(=O)OCC(=O)Nc2sc3c(c2C#N)CCC(C)C3)c1C (configuration not stated)	-	.	.	.
COc1ccccc1OCC(=O)Nc1nc(C)c(C)s1	-	.	.	.
C=CCOC(=O)c1sc(NC(=O)c2ccc(OC)cc2)nc1C	-	-	.	.
CCOC(=O)c1c(NC(=O)c2ccccc2C(=O)O)sc2c1CCC2	-	-	.	.
Cc1nc(NCCCO)c(C#N)c2c1COC(C)(C)C2	-	.	.	.
CCOc1ccc(C(=O)Nc2cc(C)on2)cc1OCC	-	-	.	.
COc1cc(NC(=O)C2CCN(S(=O)(=O)c3ccc4[nH]c(=O)oc4c3)CC2)cc(OC)c1	-	.	.	.
COc1ccc(CN(C)CC(O)COC(c2ccccc2)c2ccccc2)c(OC)c1OC (configuration not stated)	-	.	54%	-
CC[C@@]12C(=O)N(c3cccc(F)c3)C(=O)N1[C@H](c1ccc(Br)cc1)[C@@H]1C(=O)N(C(C)(C)C)C(=O)[C@@H]12	-	.	.	.
O=C(NNc1cc(N2CCOCC2)nc(N2CCOCC2)n1)c1ccc(Cl)c(Cl)c1	-	-	.	.
O=C1CC(C(F)(F)F)=NN1	-	.	.	.
COCCn1c(CN2CCN(C(c3ccccc3)c3ccccc3)CC2)nc2c1c(=O)n(C)c(=O)n2C	-	5.9	-	-	CHO-K1 Tl ctr=-;KCNQ1 pot spec=-;KCNQ2 pot confirm=-;Kir21 spec=-
CCc1nnc(NS(=O)(=O)c2ccc(N/C=C\C(=O)c3ccc(C)cc3)cc2)s1	-	.	.	.
CC(C)C[C@H](N)c1nnc(S(=O)(=O)Cc2cccc(F)c2)o1	-	.	72%	-
O=c1oc2cc(O)ccc2c2c1CCCC2	-	-	-	-
CCOC(=O)c1c(-c2ccccc2)c2cc(OC)ccc2n1CCCN(C)C	-	.	36%	-
CCOc1ccc(NC(=O)C(Cc2ccccc2)N2C(=O)c3cccc4cccc(c34)C2=O)cc1 (configuration not stated)	-	-	.	.
CCN(CC)CCn1c(NS(=O)(=O)c2ccc(Cl)cc2)nc2ccccc21	-	-	.	.
O=C(Cn1ncc2c(=O)oc3ccccc3c21)N1CCc2ccccc2C1	-	-	.	.
OCC[C@H]1C[C@@H](O)[C@H](O)[C@@]2(CCCCO2)O1	-	-	.	.
CCCCCCCn1c2c(c(=N)c3c1CCC3)CCCC2	-	-	28%	-
COc1cccc(CN(C)C(=O)c2cc(COc3c(F)cccc3F)on2)c1	-	.	.	.
N#Cc1c(NCCN)nc(-c2ccccc2)c2c1CCCC2	-	.	46%	-
SMILES	KCNQ2 block	KCNQ2 pot	Kir21 confirm	HEK293 ctr	others
Cc1ccc(NC2=C/C(=N\S(=O)(=O)c3cccs3)c3ccccc3C2=O)c(C)c1	-	.	.	.
CCn1cc(CN2CCC(n3nccc3NC(=O)C3CCCC3)CC2)cn1	-	-	.	.
Cc1ccc(C(=O)N2CCN(Cc3ccc4c(c3)OCO4)CC2)o1	-	-	.	.
Cc1cc2ccc3ccccc3c2cc1CN(C)C	-	.	13.0%	-
CN(Cc1ccccc1)CC(O)COc1ccc(CNCc2ccc(Cl)s2)cc1 (configuration not stated)	-	.	24%	-
O=C(NC1CCN(Cc2ccccc2)CC1)c1cccc(Br)c1	-	.	.	.
O=C(Nc1ccccc1)n1ccc(-c2ccc(-n3ccnc3)cc2)n1	-	-	.	.
O=C(NCCN1C(=O)S/C(=C\c2cccs2)C1=O)[C@H](Cc1ccccc1)N1C(=O)c2ccccc2C1=O	-	.	.	.
Cc1cc(C)n(/N=C/c2ccccc2O)c(=O)c1	-	.	.	.
CN1CCN(c2ccc(Nc3ccnc4cc(Cl)ccc34)cc2)CC1	-	.	58%	-
Cc1c(C)n(Cc2ccccc2)c2ccc(C(=O)OCCCN(C)C)cc12	-	.	24.5%	-

Compound activity from PubChem.
